Assay outcomes as filed in PubChem.
CHX counter: counter-screen for Shiga toxin inhibitors: cycloheximide protein synthesis inhibition. cell reporter, cycloheximide protein synthesis inhibition counterscreen. max response, %. 300,000 compounds, 12% hits. AID 2314; in the data active = max response mostly above about 13%, no sharp cut-off; inactive = mostly below about 14%; also: read at 38.3 µM for the half of the compounds with a filed dose; 0% is about no effect
Shiga inhibitor: inhibitors of Shiga toxin in Vero cells; inhibition, % at 38.7 µM; 290,000 compounds, 9.2% hits; Vero cells, Shiga toxin protein synthesis inhibition reporter; AID 2315; in the data active = inhibition mostly above about 28%, no sharp cut-off; inactive = mostly below about 43%; also: 0% is about no effect
Pf growth 48h: inhibits P. falciparum growth in the first generation, 48 h; P. falciparum luciferase growth in erythrocytes, 48 h; Potency, µM (top dose mostly 28.7 µM), without a hit: at the top dose activity change, negative = inhibition, actives largely listed as inhibitors; 310,000 compounds, 5.9% hits; also: potency is read from the fitted curve at half-maximal effect; % is scaled to controls: 0 for no effect and ±100 for the full control effect
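Luciferase-expressing P. falciparum in infected erythrocytes (2% hematocrit, 0.1% parasitemia final) in RPMI 1640/0.5% Albumax were exposed to compound for 48 hours at 37 C, 5% CO2; growth read as luminescence.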
Pf growth 96h: inhibits malaria parasite growth, 96 h; P. falciparum luciferase reporter growth, 96 h; Potency, µM (series often up to 28.7 µM), for inactives: at the highest dose activity change, negative = inhibition, hits mostly inhibitors; 320,000 compounds, 6.9% hits; also: potency is read from the fitted curve at half-maximal effect; % is scaled to controls: 0 for no effect and ±100 for the full control effect
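Compounds incubated with erythrocytes infected by luciferase-expressing P. falciparum (2% hematocrit, 0.05% parasitemia final) for 96 hours, 37 C in 5% CO2. Growth inhibition scored as decreased luciferase luminescence.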
SARS PLpro yeast: SARS-CoV PLP inhibition in yeast; 330,000 compounds, 0.19% hits; Potency, µM (titrated, usually from 32.9 µM), for the others: at the highest dose activity, positive = growth rescue, hits mostly activators; S. cerevisiae expressing SARS-CoV PLpro, growth rescue; AID 485353; calls by dose curve; also: potency is read from the fitted curve at half-maximal effect; 0% is about no effect; nearly all actives have a fitted effect of over 55% in size
AMA1 RON2 block: AMA1-RON2 (P. falciparum) interaction inhibition | AlphaScreen AMA1-biotinylated RON2 peptide binding | Potency, µM (highest dose often 58.2 µM), for the others: at the top dose activity change, negative = inhibition, hits mostly inhibitors | 360,000 compounds, 0.2% hits | AID 720542;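 also: potency is read from the fitted curve at half-maximal effect; 0% = vehicle wells and -100% = peptide control; nearly all actives have a fitted effect of over 45% in size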
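AMA1 (3D7) with his tag at 25 nM final met compounds first, then biotinylated RON2 peptide at 25 nM; detection used donor plus acceptor beads, 10 µg/mL apiece, read by AlphaScreen after 30 min at room temperature.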
An asterisk follows results filed as active; ! = not confirmed by another sample; [ ] = remark or other dose. In the library only some 19% were active in any assay of this set; here they are far more common. Unless noted, calls follow the shape of the dose curve; as a rule, active = well fitted curve in the direction sought with a large enough effect; inconclusive = small, poorly fitted or top-dose-only effect, or another doubt; inactive = no such curve, though single readings can be large; an effect the other way counts as inactive or inconclusive.

Screening CC(C)OC(=O)c1c2nc3ccccc3nc2n2c1[nH]c(=O)c1ccccc12 returned CHX counter -3, Shiga inhibitor -8, Pf growth 48h 0%, Pf growth 96h 6.6µM* and SARS PLpro yeast -3%.
Screening CC1CCN(C(=O)CSc2ccc(-c3ccc4c(c3)OCCO4)nn2)CC1 returned CHX counter 20*, Shiga inhibitor 35, Pf growth 48h 30%, Pf growth 96h 80%, SARS PLpro yeast -2% and AMA1 RON2 block 3%.
CCCC(=O)Nc1cc(C)c(NC(=O)c2ccccn2)cn1 was read as CHX counter 28*, Shiga inhibitor 86*, Pf growth 48h 75%, Pf growth 96h 12%, SARS PLpro yeast 6% and AMA1 RON2 block 60%.
For CCCN(CCC)C(=O)c1ccc2nc(-c3ccc(OC)c(OC)c3)c(-c3ccc(OC)c(OC)c3)nc2c1 the results were CHX counter -6, Shiga inhibitor -11, Pf growth 48h 7.4µM*, Pf growth 96h 17%, SARS PLpro yeast 1% and AMA1 RON2 block 29%.
Cc1cc(NC(=O)c2ccc(NC(=O)c3cccs3)cc2)no1 was read as CHX counter 11, Shiga inhibitor 15, Pf growth 48h 6%, Pf growth 96h 102%, SARS PLpro yeast 18% and AMA1 RON2 block -21%.
Screening Fc1cccc(Cc2c(-c3cccc(Cl)c3)nc3ccc(Cl)cn23)c1 returned AMA1 RON2 block 9%.
For CC(C)SCCCCOc1ccc2ccccc2c1 the results were CHX counter 39*, Shiga inhibitor 33, Pf growth 48h 89%, Pf growth 96h inconclusive, SARS PLpro yeast 3% and AMA1 RON2 block 21%.
For Cc1ccc(-c2c[n+](CC(=O)OCc3ccccc3)c3n2CCC3)cc1 the results were CHX counter -2, Shiga inhibitor -3, Pf growth 48h 20%, Pf growth 96h 16%, SARS PLpro yeast -1% and AMA1 RON2 block 3%.
O=C(Nc1cc(Cl)ccc1Cl)Nn1cnnc1 was read as CHX counter -3, Shiga inhibitor -11, Pf growth 48h 26%, Pf growth 96h inconclusive, SARS PLpro yeast 12% and AMA1 RON2 block -8%.
Screening CCOc1ccccc1NC(=O)Cn1nnc(C(=O)NCc2ccc3c(c2)OCO3)c1N returned CHX counter -4, Shiga inhibitor -6, Pf growth 48h inconclusive, Pf growth 96h 16%, SARS PLpro yeast -4% and AMA1 RON2 block -5%.
`Nc1nc(NCCCN2CCOCC2)nc(Nc2ccc(F)cc2)c1[N+](=O)[O-]` gave CHX counter -4, Shiga inhibitor -3, Pf growth 48h 13µM*, Pf growth 96h inconclusive, SARS PLpro yeast 0% and AMA1 RON2 block 15%.
COc1ccc(C(=O)NC(=S)NCC2CCCO2)cc1 (centres undefined) was read as CHX counter 42*, Shiga inhibitor 54*, Pf growth 48h 57%, Pf growth 96h 18%, SARS PLpro yeast inconclusive and AMA1 RON2 block 0%.
`COc1ccc(/C=C/C(=O)Nc2ccccc2Cl)cc1S(=O)(=O)N1CCOCC1` gave CHX counter 15, Shiga inhibitor -1, Pf growth 48h 10µM*, Pf growth 96h 10µM*, SARS PLpro yeast 3% and AMA1 RON2 block 0%.
`COc1ccc(-n2nc3c(N4CCC(C(=O)NCc5ccccc5C)CC4)nnc(C)c3c2C)cc1` gave CHX counter -11, Shiga inhibitor -5, Pf growth 48h inconclusive, Pf growth 96h inconclusive, SARS PLpro yeast 3% and AMA1 RON2 block -2%.
For CCOc1ccc(N)c(SSc2cc(OCC)ccc2N)c1 the results were CHX counter 45*, Shiga inhibitor 88*, Pf growth 48h 0%, Pf growth 96h inconclusive, SARS PLpro yeast -10% and AMA1 RON2 block -20%.
`C#CCOCCOCCOCCNc1nc(N2CCN(C(=O)Cn3cc(CCCN=C(N)N)nn3)CC2)nc(N2CCN(C(=O)[C@H]([C@@H](C)CC)n3cc(CCCN=C(N)N)nn3)CC2)n1` gave CHX counter -5, Shiga inhibitor -14, Pf growth 48h 1.2µM*, Pf growth 96h 0.037µM* and SARS PLpro yeast 6%.
For Cc1ccc(N(C(=O)CNC(=O)c2ccco2)C(C(=O)NC2CCCC2)c2cccnc2)c(C)c1 (centres undefined) the results were CHX counter -5, Shiga inhibitor -5, Pf growth 48h -22%, Pf growth 96h -3%, SARS PLpro yeast 2% and AMA1 RON2 block -10%.
`CN(C(=O)c1ccc(Br)o1)C1CCS(=O)(=O)C1` (centres undefined) gave CHX counter -3, Shiga inhibitor -2, Pf growth 48h 1%, Pf growth 96h 9%, SARS PLpro yeast -2% and AMA1 RON2 block -5%.
Screening CCc1ccc2oc(C(=O)Nc3nonc3CC)c(C)c2c1 returned CHX counter 59*, Shiga inhibitor 53*, Pf growth 48h 3%, Pf growth 96h 14%, SARS PLpro yeast 8% and AMA1 RON2 block -4%.
Cc1cccc(Nc2nnc(SCC(=O)NCc3cccs3)s2)c1 was read as CHX counter 19*, Shiga inhibitor 62*, Pf growth 48h 12%, Pf growth 96h -28%, SARS PLpro yeast 1% and AMA1 RON2 block -7%.
CCN(CC)S(=O)(=O)c1ccc(NC(=O)COC(=O)c2ccc(NC(=O)CC#N)cc2)cc1 was read as CHX counter -1, Shiga inhibitor -6, Pf growth 48h 0%, Pf growth 96h 51%[1.15 µM], SARS PLpro yeast 0% and AMA1 RON2 block -1%.
Screening COc1ccc(CCC(=O)OCC(=O)Nc2c(C)n(C)n(-c3ccccc3)c2=O)cc1 returned Pf growth 48h -3%, Pf growth 96h 11%, SARS PLpro yeast 5% and AMA1 RON2 block -2%.
`Cc1ccc(NC(=O)CN2C(=O)c3ccccc3S2(=O)=O)cc1C` gave CHX counter 11*, Shiga inhibitor 11, Pf growth 48h 16%, Pf growth 96h -6%, SARS PLpro yeast -3% and AMA1 RON2 block 19%.
`CCN(CC)c1ccc(NC(=O)Nc2cccc(C(C)=O)c2)cc1` gave CHX counter 20, Shiga inhibitor 46*, Pf growth 48h 34%, Pf growth 96h inconclusive and AMA1 RON2 block -12%.
`CC1CCCC(C)N1C(=O)COC(=O)COc1ccc(C#N)cc1` (centres undefined) gave SARS PLpro yeast 4% and AMA1 RON2 block -1%.
`O=C(O)/C=C/c1ccc(S(=O)(=O)NCc2cccnc2)cc1` gave CHX counter -3, Shiga inhibitor -3, Pf growth 48h 0%, Pf growth 96h 48%, SARS PLpro yeast 0% and AMA1 RON2 block 2%.
Screening Cc1ccc(NC(=O)NC(=O)N(c2ccccc2)S(C)(=O)=O)cc1 returned CHX counter 27*, Shiga inhibitor 50*, Pf growth 48h 11%, Pf growth 96h -20%, SARS PLpro yeast 4% and AMA1 RON2 block 0%.
Fc1ccccc1-n1cn[nH]c1=S was read as CHX counter 28*, Shiga inhibitor 69*, Pf growth 48h 50%, Pf growth 96h 57%, SARS PLpro yeast 0% and AMA1 RON2 block -2%.
